Test [1] concerns S. cerevisiae SK1 pCDA2-eGFP (USY613), sporulating. The experiment in a line: CDA2-GFP sporulation assay sensitivity score (z-score vs DMSO controls); higher = stronger inhibition of sporulation, active = hit call of the paper.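 Further: active if sensitivity score above 5.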
The subject of test [2] is S. cerevisiae AD1-9 (efflux-pump deficient), vegetative growth in YPD. Put plainly: growth sensitivity score (doubling time z-score vs DMSO controls); higher = slower growth, strongly negative scores also mark growth inhibition (complete suppression), active = hit call of the paper. In outline: (§1)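 Saccharomyces cerevisiae strains BY4741 and AD1-9 were seeded in rich medium in microtiter plates at an OD600 of 0.065. Compounds were added at a 1:100 dilution of DMSO stock. Optical density was read every 15 min for 24 hours on a Tecan GENios reader. Average doubling time was the time taken to reach a set generation point divided by generation number, and the growth sensitivity score was (compound mean − DMSO-control mean)/DMSO-control SD, using eight DMSO controls per experiment.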

Test [3] deals with S. cerevisiae BY4741 (wild-type), vegetative growth in YPD. The test is described as above. In outline: as §1
The mark [4] stands for this setting: stock concentration (mM, diluted 1:100): 10.
Where [5] appears, read: stock concentration (mM, diluted 1:100): 7.7.
The mark [6] stands for this setting: stock concentration (mM, diluted 1:100): 8.7.

The structures appear in SMILES notation. Structures can show the parent of a compound that is named as a salt.

In the case of `CN=C1CN(O)C(c2ccccc2)=c2cc(Cl)ccc2=N1` [Chlordiazepoxide], the “CDA2-GFP sporulation assay sensitivity score” value in test [1] (setting [4]) is 1.73 (inactive). Moreover, the values for the growth sensitivity score in test [2] (setting [4]) and in test [3] (setting [4]) were 0.94 (inactive) and 1.44 (inactive), respectively.
For `CNC(=O)Oc1ccc2c(c1)[C@]1(C)CCN(C)[C@@H]1N2C` [Physostigmine] the same measures were 0.21 (inactive), -0.52 (inactive) and -1.51 (inactive).
Consider `C=C1C[C@@H]2[C@H](CC[C@]3(C)C(=O)CC[C@@H]23)[C@@]2(C)C=CC(=O)C=C12` [Exemestane], for which the “CDA2-GFP sporulation assay sensitivity score” value in test [1] (setting [4]) is 7.73 (active). In addition, the figures for the growth sensitivity score in test [2] (setting [4]) and in test [3] (setting [4]) were 4.58 (active) and 0.77 (inactive), respectively.
For `Oc1ccc2c3c1O[C@H]1c4[nH]c5ccccc5c4C[C@@]4(O)[C@@H](C2)N(CC2CC2)CC[C@]314` [Naltrindole] the same measures were 3.11 (inactive), -3.12 and -1.11 (inactive).
In the case of `CCN(CC)CCOC(=O)C(O)(c1ccccc1)c1ccccc1` [Benactyzine hydrochloride], in test [1] (setting [4]), the “CDA2-GFP sporulation assay sensitivity score” value is 0.09 (inactive). The growth sensitivity score is -0.44 (inactive) in test [2] (setting [4]) and -0.83 (inactive) in test [3] (setting [4]).
For `CS(=O)(=O)Nc1ccc(Cc2noc(-c3ccc4[nH]cc(CCN)c4c3)n2)cc1` the same measures were 2.55 (inactive), -0.07 (inactive) and 0.39 (inactive).
Regarding `CCC(COC(=O)c1cc(OC)c(OC)c(OC)c1)(c1ccccc1)N(C)C` (configuration not stated) [Trimebutine maleate], the “CDA2-GFP sporulation assay sensitivity score” value in test [1] (setting [5]) was 0.35 (inactive). Moreover, the growth sensitivity score in test [2] (setting [5]) is 3.33 (active); in test [3] (setting [5]), 0.59 (inactive).
`c1ccc2c(c1)Nc1ccccc1S2` [Phenothiazine]: in test [1] (setting [4]), the “CDA2-GFP sporulation assay sensitivity score” value was 3.38 (inactive). Also, the growth sensitivity score in test [2] (setting [4]) was 11.7 (active); in test [3] (setting [4]) it was 5.99 (active).
Turning to `CC(NC(C)(C)C)C(=O)c1cccc(Cl)c1` (configuration not stated) [Bupropion hydrochloride], the “CDA2-GFP sporulation assay sensitivity score” value in test [1] (setting [6]) is 3.2 (inactive). The growth sensitivity score in test [2] (setting [6]) was -0.08 (inactive); in test [3] (setting [6]), -0.87 (inactive).

(Values after the supplement of paper PMC3414501.)
